Experimental data: PubChem BioAssay (NCI)
This is part of a sample that, as a whole, favours compounds with a hit. Of some 83,000 tested, about 20% had one in any assay.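 Cells were grown in 96-well plates and exposed to the test compound at a single concentration for 48 hours; results are reported as percent growth, with values below 10 considered active.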 A number with no mark means an inactive call. Calls of active or inactive are those of the source.

These molecules were tested on COLO 205 colon (assay: NCI-60 one-dose screen, 48 h (100 = growth as untreated, 0 = no growth, -100 = all killed)). Conditions: 10 µM.
Molecule `CC(C)N(CCOc1cccc(-c2nc3sccn3c2-c2ccnc(S(C)(=O)=O)n2)c1)C(C)C` has a growth of 97.6%.
Molecule `O=C(CSc1nnc(-c2ccc(Cl)cc2)o1)Nc1ccc(C(=O)/C=C/c2ccc(Cl)cc2)cc1` has a growth of 117%.
Work on `CC[C@@H](C(=O)[C@@H](C)[C@@H](O)[C@H](C)[C@@H]1O[C@@H]([C@@H](CC)C(=O)N(CC)CC)CC[C@@H]1C)C1O[C@]2(C=CC(=O)[C@]3(CC[C@@](C)([C@H]4CC[C@](O)(CC)[C@H](C)O4)O3)O2)[C@H](C)C[C@@H]1C` (stereo not given in full) yielded a growth of 12.2%.
`COc1ccc(-c2onc(N)c2-c2cc(OC)c3c(c2)OCO3)cc1` showed a growth of 12.4%.
For `CCN(CC)CCOc1cccc2c1C(=O)c1cccc(OCCN(CC)CC)c1C2=O`, the growth was 6.57% (active).
In the case of `COc1cc(/C=C/c2cc(/C=C/c3ccc(O)c(OC)c3)n(C(=O)Nc3ccc(C)cc3)n2)ccc1O`, the growth was -25.8% (active).
`CCOC(=O)c1cc(C(=O)c2ccc(F)cc2F)n2ccccc12` showed a growth of 110%.
In the case of `COc1cc2c(cc1NC(=O)C(Cl)Cl)-c1ccc(NC(=O)C(Cl)Cl)cc1C2`, the growth was -86.5% (active).
`COc1ccc(-c2cc(-c3ccccc3)nc(SCCCC(=O)NO)n2)cc1` was tested, and the growth was -22.6% (active).
`O=S(=O)(Oc1ccc(-c2ccc3sccc3c2)cc1)c1ccc(F)cc1` gave a growth of 111%.
In the case of `COc1cc(-c2nn(-c3ccc(NC(=O)NCCCNC(=O)c4ccccc4)cc3)cc2-c2ccncc2)ccc1Cl`, the growth was -43.4% (active).
With `CN(C)CCCOc1ccc(OCCCN(C)C)c2c1C(=O)c1ccccc1C2=O` the growth was -57.9% (active).
With `COc1cccc(C2C(C#N)=C(N)Oc3cc(N)ccc32)c1` (stereo not given) the growth was 18.1%.
Work on `COc1cc(/C=C/c2cc(/C=C/c3ccc(O)c(OC)c3)[nH]c(=O)n2)ccc1O` yielded a growth of 51.8%.
Molecule `COc1ccc2nc(-c3ccc(Cl)cc3)cc(-c3nnc(SC/C(=N\O)c4ccccc4)n3-c3ccccc3)c2c1` has a growth of 98.7%.
`CCOC(=O)CN(c1sc(C)c(C)c1C(=O)OCC)S(=O)(=O)c1ccc(C)cc1` gave a growth of 108%.
`COc1ccc(/C=C2/SC(=S)NC2=O)c(OC)c1OC` showed a growth of 105%.
`CC(C)(C)OC(=O)N1CCc2c(sc3ncnc(N/N=C/c4ccccc4Br)c23)C1` showed a growth of 27.6%.
Molecule `NC(CSC(c1ccccc1)(c1ccccc1)c1cccc2ccccc12)C(=O)O` (stereo not given) has a growth of 108%.
For `CN(C)CCCOc1ccccc1NC1=C(Cl)C(=O)C(Nc2ccccc2OCCCN(C)C)=C(Cl)C1=O`, the growth was -64.9% (active).
For `NS(=O)(=O)c1ccc(Br)cc1`, the growth was 98.5%.
For `CN(C)CCCOc1ccc(NC2=C(Cl)C(=O)C(Nc3ccc(OCCCN(C)C)cc3)=C(Cl)C2=O)cc1`, the growth was -74.3% (active).
`COc1ccc(-c2n[nH]nc2-c2cc(OC)c3c(c2OC)OCO3)cc1` gave a growth of 12.9%.
`C=CCn1c(SCC(=O)Nc2ccc(C(=O)/C=C/c3cc(OC)c(OC)c(OC)c3)cc2)nnc1-c1cc(-c2ccc(Cl)cc2)nc2ccccc12` showed a growth of 115%.
`COc1ccc(C2=Cn3c(CCC(=O)c4nc5ccccc5[nH]4)nnc3SC2)cc1` showed a growth of 123%.
With `CCN1CCN(CCC(=O)Nc2cccc(-n3cc(-c4ccncc4)c(-c4ccc(Cl)c(OC)c4)n3)c2)CC1` the growth was -69.3% (active).
`N#CCc1csc(Cc2ccccc2)n1` gave a growth of 117%.
`Cc1[nH]c2ccccc2c1/C=N/Nc1ncnc2sc3c(c12)CCN(CC(=O)OC(C)(C)C)C3` gave a growth of 63.4%.
With `CCCc1cn(CC(=O)Nc2nc3ccccc3s2)nn1` the growth was 109%.
In the case of `C/C=C/CSC(C)(C)C(=O)NC`, the growth was 119%.
`Cc1ccc(Cl)cc1NC(=O)CCl` was tested, and the growth was 110%.
For `CCOC(=O)c1cc(C(=O)c2ccc(OC)c(OC)c2)n2c1ccc1ccc3cccnc3c12`, the growth was -2.29% (active).
`Cc1c(Cl)cccc1NC(=O)CCCl` gave a growth of 107%.
`Cc1ccc(NCCNCC(C)(C)O)c2c(=O)c3ccc(Cl)cc3sc12` was tested, and the growth was -79.2% (active).
With `OCC1OC(n2cnc3c(NCc4ccco4)ncnc32)C(O)C1O` (stereo not given) the growth was 19.6%.
In the case of `NS(=O)(=O)Oc1ccc(NC(=O)C2CCCCCC2)cc1`, the growth was 112%.
With `COc1cc(-c2nn(-c3ccc(NC(=O)NCCNS(=O)(=O)c4ccc(F)cc4)cc3)cc2-c2ccncc2)ccc1Cl` the growth was -63.5% (active).
`NS(=O)(=O)Oc1ccc2c(ccn2C(=O)C23CC4CC(CC(C4)C2)C3)c1` showed a growth of 114%.
`COc1ccc(-c2cc(-c3ccc(Cl)cc3)nc(SCCCC(=O)NO)n2)cc1` was tested, and the growth was 2.04% (active).
Work on `Nc1cc(Br)c(-c2nn3c(CCC(=O)c4nc5ccccc5[nH]4)nnc3s2)c(Br)c1` yielded a growth of 107%.

What follows are molecules tested on DU-145 prostate in the same assay as above. Conditions: 10 µM.
Work on `CC(C)N(CCOc1cccc(-c2nc3sccn3c2-c2ccnc(S(C)(=O)=O)n2)c1)C(C)C` yielded a growth of 89.8%.
Work on `O=C(CSc1nnc(-c2ccc(Cl)cc2)o1)Nc1ccc(C(=O)/C=C/c2ccc(Cl)cc2)cc1` yielded a growth of 103%.
For `CC[C@@H](C(=O)[C@@H](C)[C@@H](O)[C@H](C)[C@@H]1O[C@@H]([C@@H](CC)C(=O)N(CC)CC)CC[C@@H]1C)C1O[C@]2(C=CC(=O)[C@]3(CC[C@@](C)([C@H]4CC[C@](O)(CC)[C@H](C)O4)O3)O2)[C@H](C)C[C@@H]1C` (stereo not given in full), the growth was 68.5%.
`COc1ccc(-c2onc(N)c2-c2cc(OC)c3c(c2)OCO3)cc1` was tested, and the growth was 29.3%.
Molecule `CCN(CC)CCOc1cccc2c1C(=O)c1cccc(OCCN(CC)CC)c1C2=O` has a growth of 27.1%.
In the case of `COc1cc(/C=C/c2cc(/C=C/c3ccc(O)c(OC)c3)n(C(=O)Nc3ccc(C)cc3)n2)ccc1O`, the growth was 2.02% (active).
In the case of `CCOC(=O)c1cc(C(=O)c2ccc(F)cc2F)n2ccccc12`, the growth was 105%.
For `COc1cc2c(cc1NC(=O)C(Cl)Cl)-c1ccc(NC(=O)C(Cl)Cl)cc1C2`, the growth was -68.4% (active).
`COc1ccc(-c2cc(-c3ccccc3)nc(SCCCC(=O)NO)n2)cc1` was tested, and the growth was 1.16% (active).
With `O=S(=O)(Oc1ccc(-c2ccc3sccc3c2)cc1)c1ccc(F)cc1` the growth was 104%.
For `COc1cc(-c2nn(-c3ccc(NC(=O)NCCCNC(=O)c4ccccc4)cc3)cc2-c2ccncc2)ccc1Cl`, the growth was 20.6%.
In the case of `CN(C)CCCOc1ccc(OCCCN(C)C)c2c1C(=O)c1ccccc1C2=O`, the growth was 4.83% (active).
With `COc1cccc(C2C(C#N)=C(N)Oc3cc(N)ccc32)c1` (stereo not given) the growth was 10.6%.
`COc1cc(/C=C/c2cc(/C=C/c3ccc(O)c(OC)c3)[nH]c(=O)n2)ccc1O` gave a growth of 80.4%.
`COc1ccc2nc(-c3ccc(Cl)cc3)cc(-c3nnc(SC/C(=N\O)c4ccccc4)n3-c3ccccc3)c2c1` gave a growth of 84.3%.
In the case of `CCOC(=O)CN(c1sc(C)c(C)c1C(=O)OCC)S(=O)(=O)c1ccc(C)cc1`, the growth was 92.1%.
Molecule `COc1ccc(/C=C2/SC(=S)NC2=O)c(OC)c1OC` has a growth of 97.9%.
For `CC(C)(C)OC(=O)N1CCc2c(sc3ncnc(N/N=C/c4ccccc4Br)c23)C1`, the growth was 91.9%.
Work on `NC(CSC(c1ccccc1)(c1ccccc1)c1cccc2ccccc12)C(=O)O` (stereo not given) yielded a growth of 106%.
For `CN(C)CCCOc1ccccc1NC1=C(Cl)C(=O)C(Nc2ccccc2OCCCN(C)C)=C(Cl)C1=O`, the growth was -97.2% (active).
In the case of `NS(=O)(=O)c1ccc(Br)cc1`, the growth was 114%.
In the case of `CN(C)CCCOc1ccc(NC2=C(Cl)C(=O)C(Nc3ccc(OCCCN(C)C)cc3)=C(Cl)C2=O)cc1`, the growth was -95.8% (active).
`COc1ccc(-c2n[nH]nc2-c2cc(OC)c3c(c2OC)OCO3)cc1` gave a growth of 10.2%.
With `C=CCn1c(SCC(=O)Nc2ccc(C(=O)/C=C/c3cc(OC)c(OC)c(OC)c3)cc2)nnc1-c1cc(-c2ccc(Cl)cc2)nc2ccccc12` the growth was 95.3%.
Molecule `COc1ccc(C2=Cn3c(CCC(=O)c4nc5ccccc5[nH]4)nnc3SC2)cc1` has a growth of 97.7%.
Work on `CCN1CCN(CCC(=O)Nc2cccc(-n3cc(-c4ccncc4)c(-c4ccc(Cl)c(OC)c4)n3)c2)CC1` yielded a growth of 12.4%.
`N#CCc1csc(Cc2ccccc2)n1` was tested, and the growth was 108%.
Molecule `Cc1[nH]c2ccccc2c1/C=N/Nc1ncnc2sc3c(c12)CCN(CC(=O)OC(C)(C)C)C3` has a growth of 80.5%.
With `CCCc1cn(CC(=O)Nc2nc3ccccc3s2)nn1` the growth was 117%.
With `C/C=C/CSC(C)(C)C(=O)NC` the growth was 103%.
Molecule `Cc1ccc(Cl)cc1NC(=O)CCl` has a growth of 99.8%.
For `CCOC(=O)c1cc(C(=O)c2ccc(OC)c(OC)c2)n2c1ccc1ccc3cccnc3c12`, the growth was 21.7%.
With `Cc1c(Cl)cccc1NC(=O)CCCl` the growth was 106%.
With `Cc1ccc(NCCNCC(C)(C)O)c2c(=O)c3ccc(Cl)cc3sc12` the growth was 5.67% (active).
`OCC1OC(n2cnc3c(NCc4ccco4)ncnc32)C(O)C1O` (stereo not given) was tested, and the growth was 4.25% (active).
`NS(=O)(=O)Oc1ccc(NC(=O)C2CCCCCC2)cc1` showed a growth of 117%.
For `COc1cc(-c2nn(-c3ccc(NC(=O)NCCNS(=O)(=O)c4ccc(F)cc4)cc3)cc2-c2ccncc2)ccc1Cl`, the growth was 8.28% (active).
`NS(=O)(=O)Oc1ccc2c(ccn2C(=O)C23CC4CC(CC(C4)C2)C3)c1` showed a growth of 116%.
For `COc1ccc(-c2cc(-c3ccc(Cl)cc3)nc(SCCCC(=O)NO)n2)cc1`, the growth was 9.82% (active).
With `Nc1cc(Br)c(-c2nn3c(CCC(=O)c4nc5ccccc5[nH]4)nnc3s2)c(Br)c1` the growth was 102%.
